Experimental data reported in PubChem BioAssay (EPA / NIEHS).
Inconclusive results are not listed. Activity calls are given as the source filed them. The calls were made as follows: active = hit-call score of the fitted dose curve at least 0.9, where 1 is the maximum; inconclusive = response in the unintended direction; inactive = score below 0.9.

Test: Tanguay_ZF_120hpf_SWIM_legacy: (Legacy) Oregon State University Tanguay Lab 120 Hour Post-fertilization zebrafish Assay for Swim Bladder Malformation (AID 2283654);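 also: swim bladder malformation in each larva scored yes or no under brightfield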
How it was run: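 Scoring is binary for swim bladder defects at 120 hpf, by brightfield inspection of zebrafish larvae. Embryos were exposed singly from 6 hpf after pronase dechorionation, at 28C with 0.64% DMSO; mortality excluded scoring.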

Q: With `C[N+]1(C)CCCCC1` as the compound, how does the outcome read?
A: inactive

Q: With `O=[N+]([O-])c1cc(C(F)(F)F)c(Cl)c([N+](=O)[O-])c1Nc1ncc(C(F)(F)F)cc1Cl` as the compound, how does the outcome read?
A: inactive

Q: For `CCCOCC(=Nc1ccc(Cl)cc1C(F)(F)F)n1ccnc1`, which outcome is on record?
A: inactive

Q: Which outcome does the source give for `CCOP(=O)(SC(C)CC)N1CCSC1=O` (stereo not given) here?
A: inactive

Q: For `CC(COc1ccc(Oc2ccccc2)cc1)Oc1ccccn1` (stereo not given), which outcome is on record?
A: inactive

Q: With `COc1cccc(C(=O)NN(C(=O)c2cc(C)cc(C)c2)C(C)(C)C)c1C` as the compound, how does the outcome read?
A: inactive

Q: For `CCC(=NOC/C=C/Cl)C1=C(O)CC(C2CCOCC2)CC1=O` (stereo not given), which outcome is on record?
A: inactive

Q: Which outcome does the source give for `CC1=NNC(=O)N(/N=C/c2cccnc2)C1` here?
A: inactive

Q: For `Cc1ccn2nc(S(=O)(=O)Nc3c(F)cccc3F)nc2n1`, which outcome is on record?
A: inactive

Q: With `Nc1c(Cl)cc([N+](=O)[O-])cc1Cl` as the compound, how does the outcome read?
A: inactive

Q: With `CCCSP(=O)(OCC)Oc1ccc(Br)cc1Cl` (stereo not given) as the compound, how does the outcome read?
A: inactive

Q: Which outcome does the source give for `CCOP(=O)(OCC)Oc1cc(C)nc(C(C)C)n1` here?
A: inactive

Q: With `COc1ccc(C(=CC(=O)N2CCOCC2)c2ccc(Cl)cc2)cc1OC` as the compound, how does the AC50 read?
A: 63.3 µM (active)

Q: For `CNC(=O)ON=C(C)SC`, which outcome is on record?
A: inactive

Q: With `CCCSP(=O)(OCC)SCCC` as the compound, how does the outcome read?
A: inactive

Q: For `Cc1nn(-c2cc(NS(C)(=O)=O)c(Cl)cc2Cl)c(=O)n1C(F)F`, which outcome is on record?
A: inactive

Q: With `C#CC(C)(C)NC(=O)c1cc(Cl)cc(Cl)c1` as the compound, how does the outcome read?
A: inactive

Q: For `CC(C1CC1)C(O)(Cn1cncn1)c1ccc(Cl)cc1` (stereo not given), which AC50 is on record?
A: 32.6 µM (active)

Q: With `CCNc1nc(Cl)nc(NC(C)(C)C#N)n1` as the compound, how does the outcome read?
A: inactive

Q: For `COP(=O)(NC(C)=O)SC` (stereo not given), which outcome is on record?
A: inactive

Q: Which outcome does the source give for `CCOP(=S)(OCC)Oc1ccc([N+](=O)[O-])cc1` here?
A: inactive

Q: Which outcome does the source give for `CCc1cccc(CC)c1N(COC)C(=O)CCl` here?
A: inactive

Q: For `CNc1cnn(-c2cccc(C(F)(F)F)c2)c(=O)c1Cl`, which outcome is on record?
A: inactive

Q: Which outcome does the source give for `CCOP(=S)(Oc1cnc(C(C)(C)C)nc1)OC(C)C` (stereo not given) here?
A: inactive

Q: Which outcome does the source give for `CSc1nc(NC(C)C)nc(NC(C)C)n1` here?
A: inactive

Q: With `CN1COCN(Cc2cnc(Cl)s2)C1=N[N+](=O)[O-]` as the compound, how does the outcome read?
A: inactive

Q: Which outcome does the source give for `O=C(O)c1cc(Oc2ccc(C(F)(F)F)cc2Cl)ccc1[N+](=O)[O-]` here?
A: inactive

Q: For `C=C(C)[C@H]1Cc2c(ccc3c2O[C@@H]2COc4cc(OC)c(OC)cc4[C@@H]2C3=O)O1`, which outcome is on record?
A: inactive

Q: Which outcome does the source give for `CNC(=O)Oc1cccc2c1OC(C)(C)O2` here?
A: inactive

Q: With `CCCOc1nn(C(=O)NS(=O)(=O)c2ccccc2C(=O)OC)c(=O)n1C` as the compound, how does the outcome read?
A: inactive
